BJeLR viability: MLPCN primary cell-based screen for lethality selective to Ras in HRASV12 cells; BJeLR (HRASV12) viability, CellTiter-Glo ATP luminescence, 48 h; inhibition, % (no concentration beside the values); 300,000 compounds, 0.17% hits; AID 1554, 2009; in the data active = inhibition above about 50%
SSB-PriA inh: inhibitors of Klebsiella pneumoniae PriA binding to SSB C-terminal tail, primary screen, biochemical, AlphaScreen; PriA–SSB C-terminal tail interaction (Klebsiella pneumoniae); AlphaScreen SSBct-PriA binding, biotinylated peptide; inhibition, % at 33 µM; 430,000 compounds, 0.6% hits; AID 1272365, 2023; in the data active = inhibition mostly above about 37%, no sharp cut-off; inactive = mostly below about 20%;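 also: plate controls were negative control peptide for no effect and reference peptide for full effect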
3CLpro inhibitor: SARS-CoV 3CLpro protease inhibitors, primary screen, biochemical, quenched FRET. Replicase polyprotein 1ab (Severe acute respiratory syndrome coronavirus), P0C6X7. recombinant SARS-CoV 3CLpro, quenched FRET peptide cleavage. inhibition, % at 6 µM. 290,000 compounds, 0.14% hits. AID 1706, 2009; in the data active = inhibition above about 12%
* hit, by the source's call; ! = not active in a repeat. The list is not random: actives were taken first. Their share in the collection is about 0.78%.

O=C(NN=Cc1cc(Cl)cc([N+](=O)[O-])c1O)c1cc(-c2ccccn2)nc2ccccc12 was read as SSB-PriA inh 6.
`CN1CCN(C(=O)CSc2cccc3cccnc23)CC1` gave SSB-PriA inh 69.
Screening O=C(CCc1nc2sc3c(c2c(=O)[nH]1)CCCCC3)NCc1ccccc1 returned SSB-PriA inh -6.
For Cn1ncc2c(O/N=C(\N)c3ccc(C(C)(C)C)cc3)ncnc21 the results were BJeLR viability 99* and 3CLpro inhibitor 1.
`O=C(COc1ccc(Cl)cc1Cl)Nc1ccc(S(=O)(=O)N2CCOCC2)cc1` gave SSB-PriA inh 60*.
`Cc1ccc(/C=C\S(=O)(=O)N2CCN(c3ccc(-c4ccc(F)cc4)nn3)CC2)cc1` gave SSB-PriA inh -12.
`COc1cc(Nc2ccc(NS(=O)(=O)c3cccc(C)c3)cc2)nc(C)n1` gave SSB-PriA inh 9.
`O=C(CN1C(=O)CCOc2ccccc21)Nc1nc(-c2ccccn2)cs1` gave SSB-PriA inh 93*.
`c1ccc(-c2nnc(-c3c[nH]c4ccccc34)o2)cc1` gave SSB-PriA inh -3.
`COc1ccc(C(=O)NC(=S)NNC(=O)c2cnccn2)cc1` gave BJeLR viability 10, SSB-PriA inh 22 and 3CLpro inhibitor -3.
`CN1CCCc2cc(CCNC(=O)NCc3ccccc3)ccc21` gave SSB-PriA inh 29.
`CCOC(=O)C1(Cc2ccccc2C)CCCN(C(=O)c2ccoc2)C1` (stereo unspecified) gave BJeLR viability 5, SSB-PriA inh 41* and 3CLpro inhibitor 1.
`O=C(Nc1cccc(-c2cn3ccsc3n2)c1)c1ccno1` gave SSB-PriA inh 2.
O=C(Cn1cnc2c(nnn2Cc2ccccc2F)c1=O)Nc1cc(C(F)(F)F)ccc1Cl was read as SSB-PriA inh -11.
Screening CCOc1ccc(NC(=O)CSc2nnc(-c3ccccn3)n2C)cc1 returned BJeLR viability -3, SSB-PriA inh -10 and 3CLpro inhibitor 0.
For Cn1nc(-c2ccccc2)cc1C(=O)N1CCN(C(=O)[C@H]2C[C@@H]2c2ccc(F)cc2)CC1 the results were SSB-PriA inh -8.
CN(C)CCN(C(=O)c1cccc(Cl)c1)c1nc2cc3c(cc2s1)OCCO3 was read as SSB-PriA inh -4.
For O=C(O)CCC(=NNc1ccccc1[N+](=O)[O-])c1cccs1 the results were SSB-PriA inh 42*.
FC(F)(F)c1nnc2c(Sc3ccc(Cl)cc3)nc3ccccc3n12 was read as BJeLR viability 59*, SSB-PriA inh -15 and 3CLpro inhibitor -2.
For NC(=NNS(=O)(=O)c1ccccc1C(F)(F)F)c1ccccn1 the results were SSB-PriA inh 0.
Cc1[nH]nc(-c2nn3c(-c4ccccn4)nnc3s2)c1Br was read as SSB-PriA inh 67*.
COC[C@H](C)NC(=O)C(=O)Nc1c2c(nn1-c1cccc(Cl)c1)CS(=O)(=O)C2 was read as SSB-PriA inh 1.
O=C(c1cn(-c2cc(N3CCSCC3)ncn2)cn1)N1CCCc2ccccc21 was read as SSB-PriA inh -7.
Cc1cccc(N=Cc2cc3c(cc2[N+](=O)[O-])OCO3)c1 was read as BJeLR viability -6, SSB-PriA inh 45* and 3CLpro inhibitor 8.
Screening COC(=O)C1CN(C#N)N(c2ccc(Cl)cc2)C12c1ccccc1-c1ccccc12 (stereo unspecified) returned BJeLR viability 84*, SSB-PriA inh 24 and 3CLpro inhibitor 2.
For Cc1ccn(-c2ccc(Nc3ccc(NC(=O)c4ccccc4Br)cc3)nn2)n1 the results were SSB-PriA inh 35*.
CCc1ccc(Nc2n[n+](-c3ccccc3)c(-c3ccc(N(CC)CC)cc3)s2)cc1 was read as BJeLR viability 0, SSB-PriA inh -5 and 3CLpro inhibitor -6.
For O=C(Cc1noc2ccccc12)Nc1cnn(C2CCOC2)c1 (stereo unspecified) the results were SSB-PriA inh 0.
For COc1c2ccc(C(=O)N3CCN(c4cc(-n5cncn5)ncn4)CC3)cc2nn1C the results were SSB-PriA inh -26.
`O=C1/C(=C/c2cccc(F)c2)Oc2c1ccc1c2CN(Cc2ccccn2)CO1` gave SSB-PriA inh 97*.
Screening Cc1cc(C)n(CC2CCNCC2)n1 returned SSB-PriA inh 31.
C/C(=N\N1CCN(Cc2ccccc2Cl)CC1)c1ccc([N+](=O)[O-])cc1 was read as BJeLR viability -7 and 3CLpro inhibitor -4.
O=C(Nc1nnc(Cc2cccs2)o1)c1ccccc1Cl was read as SSB-PriA inh 3.
Screening O=S(=O)(Nc1c(S(=O)(=O)c2ccccc2)c2nc3ccccc3nc2n1C1CCCCC1)c1ccccc1 returned BJeLR viability 9, SSB-PriA inh 73* and 3CLpro inhibitor 3.
`CC(C)(C)c1nnc(NN=Cc2cc(Br)ccc2O)n(N)c1=O` gave SSB-PriA inh 61.
CCC(=O)Nc1nnc(S(=O)(=O)N2CCCCCC2)s1 was read as BJeLR viability -3, SSB-PriA inh 100* and 3CLpro inhibitor 5.
Screening O=C(Nc1ccc2c(c1)OCO2)c1c[nH]c(=O)n(-c2ccc(F)c(Cl)c2)c1=O returned SSB-PriA inh -3.
For Cc1ccsc1/C=C1\Oc2c(ccc3c2CN(CC2CCCO2)CO3)C1=O (stereo unspecified) the results were SSB-PriA inh 5.
Cc1ccc(NC(=O)CSc2nc(N)c(NC(=O)c3ccc(Br)cc3)c(=O)[nH]2)cc1Cl was read as SSB-PriA inh -16.
Screening Cc1cc(C)cc(-n2ccnc2SCC(=O)Nc2ccc(F)cc2F)c1 returned SSB-PriA inh 47*.
For CCCSc1nc(NCCOC)c2cnn(CCNC(=O)c3ccco3)c2n1 the results were SSB-PriA inh -16.
O=C(Nc1nnc(-c2cccs2)o1)C1CC(=O)N(c2ccc(F)cc2)C1 (stereo unspecified) was read as SSB-PriA inh 27*!.
For O=C(Cc1ccccc1Br)NCCN1Cc2cc(Cl)ccc2OCC1=O the results were SSB-PriA inh 6.
Screening C/C=C/c1ccc(OCC(O)CN2CCN(c3cccc(Cl)c3)CC2)c(OC)c1 (stereo unspecified) returned SSB-PriA inh 36*.
Screening CCCCOCCCn1c(NS(=O)(=O)c2ccc(Cl)cc2)c(S(=O)(=O)c2ccc(C)cc2)c2nc3ccccc3nc21 returned SSB-PriA inh 56*.
`CC(C)S(=O)(=O)c1ccc(CC(=O)NCc2ccsc2)cc1` gave SSB-PriA inh -10.
`Cc1cccnc1Nc1nc(-c2ccccn2)cs1` gave BJeLR viability 53*, SSB-PriA inh 68* and 3CLpro inhibitor 2.
`C[C@@H]1C=CC(=O)O[C@@H]1c1ccc(Cl)cc1` gave BJeLR viability 77*, SSB-PriA inh -2 and 3CLpro inhibitor -6.
`O=C(CSc1cccc2cccnc12)NC(c1ccccc1)c1ccccc1` gave SSB-PriA inh 16.
`CCOCC(=O)N1CCC(S(=O)(=O)c2ccc(F)cc2)CC1` gave SSB-PriA inh -4.
Cc1ccc2c(c1)OCC(=O)N2Cc1nc(-c2cccc(Cl)c2)no1 was read as SSB-PriA inh -11.
Screening COC(=O)c1ccc(/C=C2\SC(=S)N(CCCC(=O)N3CCOCC3)C2=O)cc1 returned SSB-PriA inh -9.
COc1ccc(-c2nnc(NC(=O)c3cc(Cl)cc(Cl)c3)s2)c(OC)c1 was read as SSB-PriA inh 6.

From PubChem BioAssay
